In the supplement of paper PMC12494721:
Counter-ions that a name gives are not always drawn.

Assays:
Conditions in all cases: incubation time: 27 h, anaerobic, 37 °C;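 for the amine columns active = adjusted P below 0.05 in both replicates with a change the same way and a mean fold change under 0.8 or over 1.25; inactive = the rest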
[1] = test system: Clostridium sporogenes DSM 1664; assay: growth (OD595) fold change vs plate DMSO controls (fold change (ratio)); higher = more growth
Outline: (§1)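 Growth is the fold change relative to the median of plate DMSO controls. Readings came from anaerobic mGAM cultures in 96-well plates grown for 27 h at 37 °C and read at 595 nm. They were blank-subtracted, corrected for compound background with 20 µM compound solutions in water, and converted to OD with a calibration factor of 5. Values are means of 2 biological replicates, and fold changes above 1.5 were set to NA.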

Escherichia coli IAI1 [2] = assay: as above
Outline: as §1

[3] = test system: Klebsiella aerogenes DSM 30053; assay: as above
Outline: as §1

[4] = test system: Ruminococcus gnavus DSM 108212; assay: as above
Outline: as §1

[5] = test system: Klebsiella aerogenes DSM 30053; assay: fold change of Histamine concentration vs plate DMSO controls (fold change (ratio)); higher = more amine produced, active = hit call of the paper (significant change in both replicates, either direction)
Outline: (§2)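 Anaerobic mGAM cultures of four gut bacterial strains were grown at 37 °C for 27 h in 80 µL wells, starting at OD 0.1 before 1:1 dilution. Compounds were at 20 µM final (sweeteners 50 µM). Whole cultures were extracted with cold acetonitrile/methanol containing 0.1% formic acid and centrifuged. Amines were quantified by LC–triple-quadrupole MS (dynamic MRM) against external calibration curves and drift-corrected within batch. Each value is the fold change versus plate DMSO controls, averaged over 2 biological replicates.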

[6] = test system: Clostridium sporogenes DSM 1664; assay: fold change of Tryptamine concentration vs plate DMSO controls (fold change (ratio)); higher = more amine produced, active = hit call of the paper (significant change in both replicates, either direction)
Outline: as §2

[7] = test system: Ruminococcus gnavus DSM 108212; assay: as above
Outline: as §2

Escherichia coli IAI1 [8] = assay: fold change of Putrescine concentration vs plate DMSO controls (fold change (ratio)); higher = more amine produced, active = hit call of the paper (significant change in both replicates, either direction)
Outline: as §2

[9] = test system: Klebsiella aerogenes DSM 30053; assay: as above
Outline: as §2

Escherichia coli IAI1 [10] = assay: fold change of Cadaverine concentration vs plate DMSO controls (fold change (ratio)); higher = more amine produced, active = hit call of the paper (significant change in both replicates, either direction)
Outline: as §2

[11] = test system: Klebsiella aerogenes DSM 30053; assay: as above
Outline: as §2

[12] = test system: Ruminococcus gnavus DSM 108212; assay: fold change of 2-Phenylethylamine concentration vs plate DMSO controls (fold change (ratio)); higher = more amine produced, active = hit call of the paper (significant change in both replicates, either direction)
Outline: as §2

Structure (SMILES) | growth [1] | growth (Escherichia coli IAI1 [2]) | growth [3] | growth [4] | fold change of Histamine concentration [5] | fold change of Tryptamine concentration [6] | fold change of Tryptamine concentration [7] | fold change of Putrescine concentration (Escherichia coli IAI1 [8]) | fold change of Putrescine concentration [9] | fold change of Cadaverine concentration (Escherichia coli IAI1 [10]) | fold change of Cadaverine concentration [11] | fold change of 2-Phenylethylamine concentration [12]
COCCCOc1ccnc(C[S+]([O-])c2nc3ccccc3[nH]2)c1C (centres undefined) [Rabeprazole sodium salt] (20 µM) | 1.24 | 0.993 | 1.03 | 1.26 | 0.965 (inactive) | 1.09 (inactive) | 1.15 (inactive) | 0.886 (inactive) | 0.95 (inactive) | 0.955 (inactive) | 1.03 (inactive) | 1.23 (inactive)
C[N+]1(C)CCC(OC(=O)C(O)(c2ccccc2)C2CCCC2)C1 (centres undefined) [Glycopyrrolate bromide] (20 µM) | 0.836 | 1.03 | 1.01 | 0.959 | 1 (inactive) | 1.01 (inactive) | 0.994 (inactive) | 1.08 (inactive) | 1 (inactive) | 1.01 (inactive) | 1.01 (inactive) | 1.02 (inactive)
CCCCNc1ccc(C(=O)OCCN(C)C)cc1 [Tetracaine hydrochloride] (20 µM) | 1.06 | 1.02 | 0.968 | 0.907 | 1.08 (inactive) | 1.04 (inactive) | 1.07 (inactive) | 0.956 (inactive) | 1.04 (inactive) | 0.983 (inactive) | 0.991 (inactive) | 1.05 (inactive)
COc1ccc(C(=O)NCc2cccnc2)cc1C(=O)NCc1cccnc1 [Picotamide monohydrate] (20 µM) | 0.983 | 0.972 | 0.998 | 0.842 | 1.07 (inactive) | 1.06 (inactive) | 0.926 (inactive) | 0.989 (inactive) | 1.05 (inactive) | 0.962 (inactive) | 1.02 (inactive) | 0.866 (inactive)
O=C1NCC2(CCN(CCc3ccccc3)CC2)O1 [Fenspiride hydrochloride] (20 µM) | 1.08 | 0.982 | 1.05 | 1.03 | 0.89 (inactive) | 1.02 (inactive) | 1.03 (inactive) | 0.98 (inactive) | 0.973 (inactive) | 0.994 (inactive) | 1.02 (inactive) | 0.988 (inactive)
CC(C)(CO)[C@@H](O)C(=O)NCCCO [(D)-Panthenol] (20 µM) | 0.885 | 0.982 | 1.05 | 1.15 | 1.02 (inactive) | 0.993 (inactive) | 0.956 (inactive) | 0.964 (inactive) | 1.01 (inactive) | 1 (inactive) | 0.996 (inactive) | 0.999 (inactive)
O=C1OC(CN2CCOCC2)CN1/N=C/c1ccc([N+](=O)[O-])o1 (centres undefined) [Furaltadone hydrochloride] (20 µM) | 0.861 | 1.04 | 0.945 | 0.987 | 0.938 (inactive) | 0.89 (inactive) | 0.852 (inactive) | 0.777 (inactive) | 0.939 (inactive) | 1.7 (active) | 1.01 (inactive) | 0.929 (inactive)
CN1CCN(CCCN2c3ccccc3Sc3ccc(S(=O)(=O)N(C)C)cc32)CC1 [Thioproperazine dimesylate] (20 µM) | 0.886 | 0.986 | 1.12 | 1.15 | 0.898 (inactive) | 1.03 (inactive) | 0.963 (inactive) | 0.969 (inactive) | 0.976 (inactive) | 0.99 (inactive) | 1.01 (inactive) | 1.06 (inactive)
CCN(CC)CCOc1ccc(C(=C(Cl)c2ccccc2)c2ccccc2)cc1 [(Z,E) Clomiphene citrate] (20 µM) | 1.06 | 1 | 1.02 | 1.01 | 0.973 (inactive) | 1.05 (inactive) | 0.655 (active) | 0.961 (inactive) | 0.981 (inactive) | 0.955 (inactive) | 1.01 (inactive) | 0.804 (inactive)
O=C1Cc2cc(CCN3CCN(c4nsc5ccccc45)CC3)c(Cl)cc2N1 [Ziprasidone  hydrochloride monohydrate] (20 µM) | 1.09 | 1.06 | 1.03 | 1.23 | 1.23 (inactive) | 0.998 (inactive) | 0.712 (active) | 1.12 (inactive) | 1.1 (inactive) | 1.08 (inactive) | 1.06 (inactive) | 0.771 (active)
O=C1CN2Cc3c(ccc(Cl)c3Cl)N=C2N1 [Anagrelide] (20 µM) | 0.955 | 1.11 | 1.05 | 1.14 | 0.845 (inactive) | 1.03 (inactive) | 1.02 (inactive) | 1.05 (inactive) | 0.986 (inactive) | 1.16 (inactive) | 1.01 (inactive) | 0.962 (inactive)
Cc1cccc(C)c1OCC(C)N (centres undefined) [Mexiletine hydrochloride] (20 µM) | 0.941 | 1.02 | 1.15 | 0.936 | 0.934 (inactive) | 0.991 (inactive) | 1.02 (inactive) | 0.985 (inactive) | 0.998 (inactive) | 1.03 (inactive) | 1.02 (inactive) | 1.07 (inactive)
